Screens (PubChem BioAssay)
APE1 inh – inhibitors of human APE1 endonuclease. Potency, µM (titrated, usually from 65.8 µM), without a hit: top-dose activity change, negative = inhibition, most hits filed as inhibitors. recombinant APE1, TAMRA/BHQ-2 abasic DNA cleavage fluorescence. P27695. 350,000 tested, 0.35% active;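 also: plate controls were vehicle for no effect and reference inhibitor for full effect; nearly all actives have a fitted effect of over 55% in size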
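Step 1: APE1 (0.75 nM) with compound, 15 min RT. Step 2: add 50 nM fluorophore/quencher THF duplex. Step 3: three fluorescence reads 60 s apart (525/598 nm); read 3 minus read 1 = reaction progress.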
RECQ1 inh-1 – RECQ1 (human) helicase inhibition | P46063 | RECQ1 DNA unwinding, red fluorescence kinetic read | Potency, µM (titrated, usually from 57.3 µM), for the others: at the highest dose activity, negative = inhibition, actives largely listed as inhibitors | 240,000 tested, 0.54% active;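 also: plate controls were vehicle for no effect and no enzyme for full effect; nearly all actives have a fitted effect of over 30% in size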
Target sequence (P46063 whole entry, looked up): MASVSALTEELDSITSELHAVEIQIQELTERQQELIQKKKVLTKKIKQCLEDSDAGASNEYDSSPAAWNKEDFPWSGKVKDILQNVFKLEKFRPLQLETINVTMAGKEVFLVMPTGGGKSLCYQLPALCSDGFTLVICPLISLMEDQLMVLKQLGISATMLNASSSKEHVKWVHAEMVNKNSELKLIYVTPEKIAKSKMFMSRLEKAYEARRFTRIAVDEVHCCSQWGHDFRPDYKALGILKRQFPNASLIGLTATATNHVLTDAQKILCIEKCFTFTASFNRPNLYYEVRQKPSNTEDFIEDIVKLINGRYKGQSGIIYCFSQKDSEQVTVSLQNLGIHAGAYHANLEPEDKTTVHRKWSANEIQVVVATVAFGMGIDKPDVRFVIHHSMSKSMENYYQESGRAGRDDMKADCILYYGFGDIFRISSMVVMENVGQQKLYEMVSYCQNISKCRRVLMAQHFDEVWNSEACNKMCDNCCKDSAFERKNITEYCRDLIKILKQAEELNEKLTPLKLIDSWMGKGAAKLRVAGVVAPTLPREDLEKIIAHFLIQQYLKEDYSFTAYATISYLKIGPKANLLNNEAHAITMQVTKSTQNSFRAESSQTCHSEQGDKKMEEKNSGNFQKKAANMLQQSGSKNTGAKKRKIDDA
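RECQ1T1 50 nM; forked duplex (20 bp + 30-nt ss tails) 200 nM, ATP 2 mM final; pH 8.0, 2 mM MgCl2, 2.5 ug/ml poly(dI-dC); 15 min compound preincubation; discontinuous kinetic read over 2 h at RT.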
TDP1 block – inhibitors of human tyrosyl-DNA phosphodiesterase TDP1; Q9NUW8; recombinant TDP1, AlphaScreen DNA substrate cleavage; Potency, µM (doses to about 130 µM), without a hit: top-dose activity change, negative = inhibition, most hits filed as inhibitors; 350,000 tested, 0.28% active; AID 485290; also: nearly all actives have a fitted effect of over 40% in size
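Enzyme-compound mixtures sat 15 min at room temperature, followed by a 5 min reaction with 15 nM final substrate and 10 min with AlphaScreen beads. Recombinant human Tdp1 was used at 1 nM final.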
BLM helicase inh – Bloom syndrome helicase (human) inhibition; P54132; recombinant BLM DNA unwinding, fluorescence dequenching; Potency, µM (highest dose often 56.1 µM), inactives show at the highest dose activity change, negative = inhibition, hits mostly inhibitors; 350,000 tested, 0.2% active;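 also: plate controls were vehicle for no effect and no enzyme for full effect; nearly all actives have a fitted effect of over 35% in size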
GCN5L2 inh – inhibitors of human GCN5L2 histone acetyltransferase; GCN5L2 HAT assay, ThioGlo1 CoA-SH fluorescence; AID 504327; Q92830; 390,000 tested, 0.21% active; Potency, µM (top dose mostly 58.9 µM), without a hit: at the highest dose activity change, negative = inhibition, hits mostly inhibitors
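Preincubate 20nM GCN5L2 with compound 15 min, RT → add 50uM ThioGlo1 + 75uM H3(1-25) + 70uM acetyl-CoA → read fluorescence 0 and 20 min. Primary qHTS; fluorescent artifacts likely.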
RECQ1 inh conf – confirmation of human RECQ1 helicase inhibitors; shares compounds with RECQ1 inh-1; RECQ1 helicase DNA unwinding, fluorescence; Potency, µM (doses to about 229 µM), without a hit: at the highest dose activity change, negative = inhibition, hits mostly inhibitors; 610 tested, 28% active; also: nearly all actives have a fitted effect of over 45% in size
ADP FP counter – counter-screen for RECQ1 inhibitors: ADP displacement; Potency, µM (top dose mostly 228 µM), inactives show at the top dose activity change, negative = inhibition, actives largely listed as inhibitors; AID 2711; ADP fluorescence polarization displacement counterscreen; 530 tested, 27% active; shares compounds with RECQ1 inh-1; also: nearly all actives have a fitted effect of over 45% in size
RECQ1 inh-2 – blocks human RECQ1 DNA unwinding; recombinant RECQ1 DNA unwinding, red fluorescence; Potency, µM (doses to about 119 µM), inactives show top-dose activity, negative = inhibition, usual class: inhibitors; 1,100 tested, 15% active; shares compounds with RECQ1 inh-1; AID 504841; also: nearly all actives have a fitted effect of over 50% in size
Active calls of the source: *; i = inactive; ? = inconclusive; . = no result shown; ! = repeats disagree; [ ] = remark or other dose. The list is not random: actives were taken first. Their share in the collection is about 0.87%. Calls follow the shape of the dose curve; as a rule, active = well fitted curve in the direction sought with a large enough effect; inconclusive = small, poorly fitted or top-dose-only effect, or another doubt; inactive = no such curve, though single readings can be large; an effect the other way counts as inactive or inconclusive. Unless noted, % is scaled to controls: 0 for no effect and ±100 for the full control effect; potency is read from the fitted curve at half-maximal effect.

SMILES | APE1 inh | RECQ1 inh-1 | TDP1 block | BLM helicase inh | GCN5L2 inh | RECQ1 inh-2 | others
O=C1c2ccccc2C(=O)N1c1cncc2ccccc12 | . | . | 3% | . | . | .
Cc1cccc(N2CCN(S(=O)(=O)c3ccc4c(c3)CCN4C(=O)CCC(=O)O)CC2C)c1 (configuration not stated) | -4% | -8% | -11% | -5% | -2% | . | RECQ1 inh conf=?;ADP FP counter=?
CC(C)(C)n1ncc2c(=O)n(Cc3c(F)ccc(Cl)c3Cl)cnc21 | 1% | . | . | . | . | .
CN(C)/C=C1\C(=O)ON=C1c1ccccc1 | -5% | -5% | 1% | 2% | -4% | .
CCn1cnc2c(Nc3ccc(Cc4cccnc4)cc3)nc(C#N)nc21 | . | . | 2% | . | . | .
CCCc1nc(C(C)(C)O)c(C(=O)OCc2oc(=O)oc2C)n1Cc1ccc(-c2ccccc2-c2nn[nH]n2)cc1 | -8% | 18% | 20%[56.1 µM] | 32% | 2% | .
Cc1cnc(CNc2ncnc3ccc(-c4ccc(N(C)C)cc4)cc23)cn1 | -9% | 25µM* | . | -22% | -23% | ?
CCCCCNc1oc(-c2cccc3ccccc23)nc1C#N | -6% | . | . | . | . | .
CN(C)c1ccc(/C=C/C=C2/SC(=S)N(c3ccccc3)C2=O)cc1 | -12% | 1.4µM* | 10% | -9% | 0% | . | RECQ1 inh conf=3.5µM*;ADP FP counter=?
CCOC(=O)c1c(NC(=O)/C=C/C(=O)O)sc(C)c1-c1ccc(C(C)(C)C)cc1 | 8% | ? | 10% | -12% | ? | 50µM*
CCOc1ccc(-c2cc(-c3nc(-c4cc(OC)c(OC)c(OC)c4)no3)[nH]n2)cc1Cl | . | . | 3% | -4% | -3% | .
COc1cccc(F)c1C(=O)NC(=O)Nc1ccc2nc(C)oc2c1 | ? | 35µM* | ? | -6% | -8% | 26%
CC(C)(C)C(=O)OCCNc1nc(-c2ccccc2)nc2ccccc12 | 11% | 7.9µM* | 0% | -7% | -8% | -17% | RECQ1 inh conf=2%[114 µM]
Cc1nc2ccc(N=NC3=C(O)CCCC3=O)cc2s1 | -5% | 1µM* | -5% | -8% | -12% | . | RECQ1 inh conf=22%[114 µM];ADP FP counter=-7%[91.9 µM]
O=C(COC(=O)CNC(=O)c1ccccc1)Nc1cc(C(F)(F)F)ccc1Cl | . | . | -1% | . | . | .
CCN(CC)CCCCn1c(-c2ccccc2)nc2c(N(CCOC)CCOC)nc(C)nc21 | -11% | 0% | 0% | 2% | . | .
CCOCC(=O)O | 3% | -6% | 2% | . | . | .
CC(=O)Nc1ccc(NC(=O)c2cc(S(=O)(=O)N3CCCCC3)ccc2C)cc1 | 2% | . | 2% | . | -2% | .
COc1ccc(C2c3c(N)nc(Cc4ccccc4)nc3Oc3ccc4ccccc4c32)cc1OC (configuration not stated) | . | . | 2% | . | . | .
Cc1ccc(C(CCN(Cc2ccccc2)C(=O)c2ccco2)c2ccco2)cc1 (configuration not stated) | -12% | 20µM* | -3% | ? | ? | ? | RECQ1 inh conf=50µM*;ADP FP counter=24%[91.9 µM]
CC(C)=C1C(=O)NN(c2ccc(F)c(Cl)c2)C1=O | -3% | 32µM* | 3% | -2% | 0% | -12%
COc1cc2c(s1)c1cnn(Cc3ccccc3F)c(=O)c1n2C | . | . | 0% | . | . | .
CCc1ccc(OCC(=O)NC2CC(C)(C)NC(C)(C)C2)cc1 | -6% | ? | 0% | -3% | -6% | 13%
CCOC(=O)c1ccc(CC(=O)c2ccc(O)c(O)c2O)o1 | ? | 1.4µM* | . | -6% | -12% | . | RECQ1 inh conf=5%[114 µM];ADP FP counter=2%[91.9 µM]
C=CCn1c(COc2ccc(F)cc2)nnc1SCC(=O)NC(=O)NCc1ccco1 | ? | ? | -2% | -29% | -9% | ?
SMILES | APE1 inh | RECQ1 inh-1 | TDP1 block | BLM helicase inh | GCN5L2 inh | RECQ1 inh-2 | others
CCN(CC)c1cc(C)c2cc(NC(=O)/C=C/c3ccccc3OC(C)C)ccc2n1 | . | . | 0% | -2% | -10% | .
CCCCN1C(=O)CN(C2CCCCCC2)C(=O)C1c1ccc(OC(C)C)c(OC)c1 (configuration not stated) | . | . | 0% | -1% | -4% | .
COc1ccccc1N1C(=O)CC(N2CCc3ccccc32)C1=O (configuration not stated) | ? | ? | 7% | -4% | -21% | -5%
COc1cccc(C2c3c(ncn(-c4cccc(OC)c4)c3=N)Oc3ccc4ccccc4c32)c1 (configuration not stated) | . | . | 5% | . | . | .
Nc1ccc(-c2nc3ccc(C(=O)O)cc3s2)cc1 | ? | ? | 79µM* | -5% | 28µM* | -28%
COC(=O)c1sc2ccccc2c1NC(=O)c1ccc(S(=O)(=O)N2CC(C)CC(C)C2)cc1 (configuration not stated) | 1% | -2% | 5% | 4% | 53% | . | RECQ1 inh conf=13%;ADP FP counter=-15%
O=C(NCc1ccco1)c1ccc(S(=O)(=O)N2CCOCC2)cc1 | 32µM* | ? | . | -27% | -28% | -20%
CC[C@H](C)[C@@H](NC(=O)O[C@H]1C(=O)c2cc(OC)ccc2O[C@@H]1c1ccc(OC)c(Br)c1)C(=O)OC | ? | i | 8% | 0% | . | .
O=C(O)[C@H](O)[C@@H](O)[C@H](O[C@@H]1O[C@H](CO)[C@H](O)[C@H](O)[C@H]1O)[C@H](O)CO | 1%[21 µM] | . | . | . | . | .
S=C(Nc1cccnc1)Nc1cccc2cnccc12 | -5% | 4% | 3% | -16% | -1% | .
Cc1cc(C(=O)COC(=O)c2cccn2C)c(C)n1Cc1ccco1 | ? | ? | 3% | -18% | -18% | -18%
O=C1NC(=Nc2ccc3ccccc3c2)S/C1=C/c1ccco1 | ? | ? | 1% | 18µM* | ? | ?
C=C(C)C(=O)Nc1cccc(C2=NOC3(C2)C[C@@H](C(N)=O)N(C(=O)c2cc([N+](=O)[O-])cc([N+](=O)[O-])c2)C3)c1 (some centres not stated) | 7% | -21% | . | -2% | 0% | .
COc1ccc(-n2c(SCC(=O)Nc3nccs3)nnc2-c2ccoc2C)cc1 | -2% | -14% | 6% | -6% | 0% | . | RECQ1 inh conf=7%;ADP FP counter=-12%
